High-throughput results as filed in PubChem.
A selection: hits, their analogues and other compounds. The true share with any hit is near 12%.
FMDV inh = High Throughput Screening for Foot and Mouth Disease Virus Antivirals; hit rate 1.2% among 410,000; FMDV antiviral cell-based qHTS; Potency, µM (titrated, usually from 57.9 µM), for the others: at the highest dose activity change, negative = inhibition, actives largely listed as inhibitors; calls by dose curve; tested in HEK293T cells; note: read-out not given here; potency is the fitted concentration of half-maximal effect; % is set by controls: 0 for no effect and ±100 for the full control effect; nearly all actives have a fitted effect of over 45% in size
Shiga toxin inh = A qHTS for Small Molecule Inhibitors of Shiga Toxin. Vero cells, Shiga toxin protein synthesis inhibition reporter. hit rate 9.2% among 290,000. inhibition, % at 38.7 µM. AID 2315, 2010; in the data active = inhibition mostly above about 28%, no sharp cut-off; inactive = mostly below about 43%; note: 0% is about no effect
Sm TGR block = qHTS Assay for the Inhibitors of Schistosoma Mansoni Peroxiredoxins; Potency, µM (series often up to 114 µM), without a hit: at the top dose activity change, negative = inhibition, usual class: inhibitors; Schistosoma mansoni thioredoxin glutathione reductase (TGR), Q962Y6; AID 485364, 2010; hit rate 3% among 360,000; purified TGR, DTNB reduction, TNB absorbance 405 nm; active = well fitted inhibition curve with a large enough effect; inconclusive = small, poorly fitted or top-dose-only effect; inactive = no such curve, though single readings can be large or run the other way; note: potency is the fitted concentration of half-maximal effect; % is set by controls: 0 for no effect and ±100 for the full control effect; nearly all actives have a fitted effect of over 60% in size
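Kinetic colorimetric format: TGR-catalysed, NADPH-driven DTNB reduction monitored via TNB absorbance. Enzyme dispensed at 20 nM; compound exposure 15 min at room temperature before reaction start.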
Cycloheximide cs = Cycloheximide Counterscreen for Small Molecule Inhibitors of Shiga Toxin; cell reporter, cycloheximide protein synthesis inhibition counterscreen; max response, %; hit rate 12% among 300,000; in the data active = max response mostly above about 13%, no sharp cut-off; inactive = mostly below about 14%; note: read at 38.3 µM for the half of the compounds with a filed dose; 0% is about no effect
* hit, by the source's call; ? = inconclusive; . = not tested or not shown; + = active, no number.

SMILES	FMDV inh	Shiga toxin inh	Sm TGR block	Cycloheximide cs
CCOC(=O)C1=C(N)OC2=C(C(=O)CCC2)C1c1ccc(C)s1 (centres undefined)	.	79.8*	-20.7%	44.3*
CCN1CCN(CC(=O)Nc2nc3ccc(C)cc3s2)CC1	14.2%	14.7	-2.6%	12.5
Cc1cccc(-n2c(-c3ccccc3)cn3c4c(=O)[nH]c(=O)n(C)c4nc23)c1	-3.4%	.	-2.6%	.
COC(=O)c1sccc1NC(=O)Cc1ccc(Br)cc1	17.9%	31.8*	-6.8%	26.5*
CCOc1ccc(-c2cc(NC(=O)c3cccc(Cl)c3)c(C(=O)OC)s2)cc1	-15.7%	.	-1.5%	.
CSc1nc(N)nc(-c2cccs2)c1C#N	-8.0%	17.4	-4.1%	13.4
CC(C)CCNC(=O)c1ccc(NC(=O)N2CCCCc3ccccc32)cc1	-13.7%	.	-1.2%	.
COc1ccc(NC(=S)Nc2cccc3cnccc23)cc1	-7.5%	32.0	56.2µM*	-2.6
CCc1oc(C(=O)OC)cc1CSC(=N)N	-16.5%	11.9	20µM*	0.2
CCN(CC)S(=O)(=O)c1ccc2c(c1)c(=O)c(C(=O)N1CCN(c3cc(Cl)ccc3C)CC1)cn2C	-19.4%	.	8.2%	.
Cc1oc2ncn(CC(C)C)c(=O)c2c1C(=O)NC(C)c1ccccc1 (centres undefined)	-13.5%	.	-4.9%	.
COc1ccc(C(=O)OCc2csc(C)n2)c(O)c1	61.9%	60.9*	18.2%	42.3*
COc1c2c(c(C(=O)/C=C/C(C)=C/c3ccccc3)c3c1OCO3)CCN(C)C2	-15.5%	.	.	.
CS(=O)(=O)Nc1ccc(-c2cn3cccnc3n2)cc1	27.1%	43.5*	-30.5%	21.4*
CCOC(=O)N1CCN(c2nc(-c3ccc(OC)cc3)no2)CC1	2.6%	62.0*	-28.6%	26.0*
COc1ccc(-c2nc3cnc(OC)nc3n(-c3ccc(OC)cc3)c2=O)cc1	6.5%	.	.	.
COC(=O)c1c(C(=O)OC)c(-c2ccc(OC)cc2)n2c1CCC2	-18.3%	-3.7	0.9%	-8.7
Cc1cccc(NC(=O)CSc2cn(CC(=O)N3CCOCC3)c3ccccc23)c1C	23.7%	.	3.9%	.
CCSc1nc2c([nH]c3ccccc32)c(=O)n1-c1ccc(F)cc1	-9.0%	.	5.4%	.
CCNC(=O)NC(=O)C(C)Sc1nnc(COc2ccccc2Cl)o1 (centres undefined)	10.7%	28.0	-9.1%	15.0*
CC(=O)Nc1ccc(NC(=O)c2cnn(-c3ccccc3)c2C2CCN(C(=O)OC(C)(C)C)CC2)cc1	-27.6%	.	5.01µM*	.
N#CCC(=O)N/N=C\c1ccccc1OC/C=C/c1ccccc1	35.2%	77.4*	3.0%	50.2*
CC(C)CCNC(=O)c1cnn2c(C(F)(F)F)cc(-c3ccco3)nc12	?	-21.8	20µM*	-2.4
CCCOc1ccc(N2C(=O)CC(NCCNc3ccc([N+](=O)[O-])cn3)C2=O)cc1 (centres undefined)	-8.0%	23.5	8.91µM*	-2.4
Cc1ccc(N2CC(O)=C(c3ccccc3)C2=N)cc1	34.3%	24.2	-2.3%	17.7*
SMILES	FMDV inh	Shiga toxin inh	Sm TGR block	Cycloheximide cs
C=CCNC(=S)Nc1sc2c(c1C(N)=O)CCCC2	59.0%	55.9	1.4%	14.7*
Cc1ccc(-n2ncc(C(=O)NCCCN3CCc4ccccc4C3)c2C2CCN(C(=O)OC(C)(C)C)CC2)c(C)c1	-12.5%	.	-1.7%	.
c1csc(C2Nc3ccccc3-c3nc4ccccc4n32)c1 (centres undefined)	10.1%	123.6*	-4.8%	51.8*
CC(C)Oc1ccc(CCN)cc1Cl	-12.7%	-7.6	2.9%	-2.4
O=C(c1ccncc1)N1CCc2ccccc2C1	-6.1%	-9.2	1.0%	-2.0
O=C(NNC(=O)c1cccc2ccccc12)c1ccco1	5.5%	-12.8	12.2%	3.4
CCN(CC)S(=O)(=O)c1cccc(NC(=O)CC2CCCC2)c1	3.7%	22.8	5.9%	-3.4
COc1ccc(NC(=O)c2ccc3c(=O)n4nc(Nc5cccc(Cl)c5C)sc4nc3c2)cc1	-13.4%	.	-0.1%	.
CC(=O)c1ccc(NC(=O)CSCCO)cc1	31.4%	81.0*	-3.9%	21.0*
Oc1ccc(/C(Cc2ccccn2)=N\Nc2ccccc2)c(O)c1	?	-4.9	?	-1.4
COc1ccc(C(=O)n2cnc3ccccc32)cc1Br	17.1%	.	.	.
CCCCC(=O)NCc1ccc2c(c1)cc(C)n2C	27.7%	51.5*	2.3%	14.2
CC(=O)c1ccc(NC(=O)CSC2=Nc3ccccc3N=C(c3ccc(F)cc3)C2)cc1	-12.4%	.	-7.8%	.
CC(C)CCOc1cccc(C2c3c(oc4ccccc4c3=O)C(=O)N2CCCN2CCOCC2)c1 (centres undefined)	3.1%	.	.	.
Cc1ccc(N2C(=O)CCSC23C(=O)N(Cc2ccccc2)c2ccccc23)cc1 (centres undefined)	7.9%	.	1.2%	.
O=C(Nc1ccc(N2CCOCC2)cc1)c1nc2ccccc2s1	-8.7%	91.1*	-0.5%	53.6*
O=C1CC(c2cc(-c3ccccc3)no2)C1	74.4%	41.9*	0.0%	38.9*
O=C(CNc1cccc(F)c1)N1CCc2ccccc2C1	26.5%	125.8*	13.9%	61.9*
C[S@@](=O)CCCCN=C=S	.	-12.5	.	57.3*
CCOc1ccc(N2C(=O)CC(NC3CCCCNC3=O)C2=O)cc1 (centres undefined)	-3.7%	8.6	22.4µM*	-3.9
CN(Cc1ccc(F)cc1)Cc1nc(-c2cnccn2)no1	22.2%	37.3	-10.8%	5.8
CC1CCc2sc(NC(=S)NC(=O)c3ccccc3)c(C#N)c2C1 (centres undefined)	46.4%	+	?	26.2*
COC(=O)c1ccc(OCC(O)Cn2nnc3ccccc32)cc1 (centres undefined)	25.9%	52.4	-1.4%	18.7
CCCCN1CC(c2nc3ccccc3n2CCCCOc2ccc(C)c(C)c2)CC1=O (centres undefined)	?	.	1.1%	.
S=C(NCc1ccc2c(c1)OCO2)Nc1ccc2nsnc2c1	33.8%	36.5	?	15.2*
SMILES	FMDV inh	Shiga toxin inh	Sm TGR block	Cycloheximide cs
O=C(CCSc1ccc(Cl)cc1)N1CCOCC1	10.8%	53.0*	-2.4%	29.0*
O=C(CNC(=O)c1ccccc1F)OCc1csc(-c2ccccc2)n1	29.9%	31.4	11.5%	18.1*
Cn1c(=O)c2c(ncn2CC(=O)N/N=C/C=C/c2ccco2)n(C)c1=O	-9.7%	-4.2	11.2µM*	-2.2
Cc1cccc(CN2C[C@H](Sc3ccccn3)C[C@H]2C(=O)Nc2ccc3sc(C)nc3c2)c1	-8.1%	.	.	.
CCCn1nnc(NC(=S)NC(=O)c2ccc(-c3ccc(Br)cc3)o2)n1	-11.6%	40.9	27.4%	11.6
CC(C)Cn1c(N)c(C(=O)COC(=O)c2cc(C(F)(F)F)nc3ccccc23)c(=O)n(C)c1=O	28.2µM*	-14.9	0.4%	-2.7
Oc1ccc2ccccc2c1N=Nc1ccccc1F	19.3%	21.0	-24.5%	4.3
Cc1ccccc1NC1=C(Cl)C(=O)N(C2CCCCC2)C1=O	-25.2%	13.7	-12.4%	12.7*
CCOC(=O)c1nn(-c2ccc(C)cc2)cc1C(=O)c1ccccc1	16.4%	113.1*	-7.9%	68.4*
O=S(=O)(Cc1ccc(Cl)cc1)Nc1ccc(Cl)cn1	2.9%	25.1*	-0.4%	11.1
COc1cc(S(=O)(=O)n2ccnc2C(C)C)ccc1Br	-0.1%	.	0.7%	.
